In PubChem BioAssay (NCATS):
Results filed as inconclusive are left out. A call without a number means that no potency is given here. Active and inactive are the calls of the source. Calls come from the whole dose curve; as a rule, active = well fitted curve in the direction sought with a large enough effect; inconclusive = small, poorly fitted or top-dose-only effect, or another doubt; inactive = no such curve, though single readings can be large; an effect the other way counts as inactive or inconclusive.

Tests used:
[1] = biological target: ATP-dependent 6-phosphofructokinase (Trypanosoma brucei brucei) (UniProt O15648); experiment: qHTS Assay to Find Inhibitors of T. brucei phosphofructokinase: hit validation (AID 492961);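 note: luminescence reports ADP formed as PFK phosphorylates fructose-6-phosphate with ATP; series mostly up to about 51 µM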
ATP-dependent 6-phosphofructokinase (Trypanosoma brucei brucei), sequence (O15648 whole entry, looked up): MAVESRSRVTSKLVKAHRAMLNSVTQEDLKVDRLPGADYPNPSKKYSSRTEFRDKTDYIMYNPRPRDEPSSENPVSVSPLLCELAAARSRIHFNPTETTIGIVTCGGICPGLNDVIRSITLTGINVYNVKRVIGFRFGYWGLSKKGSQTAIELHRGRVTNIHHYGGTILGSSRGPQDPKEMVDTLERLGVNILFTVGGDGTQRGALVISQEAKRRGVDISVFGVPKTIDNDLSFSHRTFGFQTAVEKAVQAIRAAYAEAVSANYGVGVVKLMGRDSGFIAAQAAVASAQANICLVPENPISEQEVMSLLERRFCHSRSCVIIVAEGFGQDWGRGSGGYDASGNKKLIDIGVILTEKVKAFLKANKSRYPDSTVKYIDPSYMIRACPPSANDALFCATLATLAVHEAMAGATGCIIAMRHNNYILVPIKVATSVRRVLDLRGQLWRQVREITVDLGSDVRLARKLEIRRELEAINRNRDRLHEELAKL
In short: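 Reaction: 0.1 M triethanolamine pH 8.0, 5 mM MgCl2, F6P 0.5 mM, ATP 0.1 mM, PFK 1.25 nM, 45 min RT. Read-out: ADP-Glo luminescence. Analysis: concentration-response fits, classed by r2 and efficacy.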

[2] = biological target: M-phase phosphoprotein 8 (Homo sapiens) (UniProt Q99549); experiment: qHTS Validation Assay for Inhibitors for MPP8 Chromodomain Interactions with Methylated Histone Tails (AID 488949);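 note: 50 nM MPP8 with 50 nM peptide preformed then compounds added for 30 min; AlphaScreen signal from MPP8 chromodomain bound to biotinylated H3K9me3 peptide; top concentration of the series differs between compounds; nearly all actives have a fitted effect of over 55% in size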
M-phase phosphoprotein 8 (Homo sapiens), sequence (Q99549 whole entry, looked up): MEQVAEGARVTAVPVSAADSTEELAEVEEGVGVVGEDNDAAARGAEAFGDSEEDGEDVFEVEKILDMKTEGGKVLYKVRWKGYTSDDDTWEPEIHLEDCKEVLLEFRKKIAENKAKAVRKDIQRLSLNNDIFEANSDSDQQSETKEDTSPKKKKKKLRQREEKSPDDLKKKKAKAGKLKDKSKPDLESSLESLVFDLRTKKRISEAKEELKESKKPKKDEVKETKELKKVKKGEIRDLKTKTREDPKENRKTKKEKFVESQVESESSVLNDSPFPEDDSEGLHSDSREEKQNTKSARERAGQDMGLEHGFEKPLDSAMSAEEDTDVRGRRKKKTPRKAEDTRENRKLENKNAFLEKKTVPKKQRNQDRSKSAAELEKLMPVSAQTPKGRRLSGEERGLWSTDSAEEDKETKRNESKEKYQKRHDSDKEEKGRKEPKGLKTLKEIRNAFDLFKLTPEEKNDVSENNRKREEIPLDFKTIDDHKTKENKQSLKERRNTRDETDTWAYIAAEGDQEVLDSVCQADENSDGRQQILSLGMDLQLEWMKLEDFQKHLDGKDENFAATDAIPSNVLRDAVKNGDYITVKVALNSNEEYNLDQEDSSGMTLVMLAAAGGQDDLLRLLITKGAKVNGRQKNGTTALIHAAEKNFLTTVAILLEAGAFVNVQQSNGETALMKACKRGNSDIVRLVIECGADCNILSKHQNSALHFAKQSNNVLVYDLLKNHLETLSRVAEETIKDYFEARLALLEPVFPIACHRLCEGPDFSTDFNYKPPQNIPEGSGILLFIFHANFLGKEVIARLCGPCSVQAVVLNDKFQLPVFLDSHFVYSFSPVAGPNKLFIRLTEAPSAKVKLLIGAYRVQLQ
In short: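 Chemiluminescent proximity assay: histidine-tag capture via nickel acceptor beads, biotin peptide via streptavidin donor beads. Protein and peptide each at 50 nM, pH 7.4, with 30 min incubations at room temperature for complex formation, compound exposure and bead binding.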

[3] = biological target: Transient receptor potential cation channel subfamily V member 1 (Homo sapiens) (UniProt Q8NER1); experiment: HTS Assay for Compounds that Act as Enhancers of the Vanilloid Receptor 1 (AID 488979)
Transient receptor potential cation channel subfamily V member 1 (Homo sapiens), sequence (Q8NER1 whole entry, looked up): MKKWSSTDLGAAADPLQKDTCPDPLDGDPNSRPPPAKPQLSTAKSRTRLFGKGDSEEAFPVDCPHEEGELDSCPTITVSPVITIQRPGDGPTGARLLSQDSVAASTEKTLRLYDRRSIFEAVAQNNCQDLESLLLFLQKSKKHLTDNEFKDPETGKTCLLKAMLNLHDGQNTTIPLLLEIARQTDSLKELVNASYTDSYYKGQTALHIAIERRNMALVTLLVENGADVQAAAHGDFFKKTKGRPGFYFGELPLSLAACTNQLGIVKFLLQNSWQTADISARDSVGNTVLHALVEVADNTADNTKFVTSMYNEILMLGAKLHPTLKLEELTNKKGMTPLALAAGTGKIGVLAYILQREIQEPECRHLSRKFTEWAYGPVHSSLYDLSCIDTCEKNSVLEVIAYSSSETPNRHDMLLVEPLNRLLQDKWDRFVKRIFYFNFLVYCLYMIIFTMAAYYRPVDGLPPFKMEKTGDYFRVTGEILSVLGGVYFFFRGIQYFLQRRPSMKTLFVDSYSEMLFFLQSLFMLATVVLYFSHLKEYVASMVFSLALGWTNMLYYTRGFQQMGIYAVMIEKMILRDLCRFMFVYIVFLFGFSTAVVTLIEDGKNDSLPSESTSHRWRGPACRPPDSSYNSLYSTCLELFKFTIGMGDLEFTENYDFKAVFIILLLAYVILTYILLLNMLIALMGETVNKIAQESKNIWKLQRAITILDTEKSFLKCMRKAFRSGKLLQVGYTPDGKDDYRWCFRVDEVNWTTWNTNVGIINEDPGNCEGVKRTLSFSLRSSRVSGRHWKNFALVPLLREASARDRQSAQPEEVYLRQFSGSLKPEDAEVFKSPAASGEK
In short: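 TRPV1-expressing cells loaded with Fluo-8 calcium dye; compounds added and calcium influx read kinetically for 3 min (agonist phase), then capsaicin at EC20 added and read 2 min more for enhancement. Fluorescence ex 480/em 520 nm.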

[4] = biological target: Thyrotropin receptor (Homo sapiens) (UniProt P16473); experiment: qHTS Assay for Antagonists of the Thyroid Stimulating Hormone Receptor (AID 488980);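 note: TSHR-transfected HEK293 cells stimulated with TSH at EC80 of 4 nM; series mostly up to about 58 µM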
Thyrotropin receptor (Homo sapiens), sequence (P16473 whole entry, looked up): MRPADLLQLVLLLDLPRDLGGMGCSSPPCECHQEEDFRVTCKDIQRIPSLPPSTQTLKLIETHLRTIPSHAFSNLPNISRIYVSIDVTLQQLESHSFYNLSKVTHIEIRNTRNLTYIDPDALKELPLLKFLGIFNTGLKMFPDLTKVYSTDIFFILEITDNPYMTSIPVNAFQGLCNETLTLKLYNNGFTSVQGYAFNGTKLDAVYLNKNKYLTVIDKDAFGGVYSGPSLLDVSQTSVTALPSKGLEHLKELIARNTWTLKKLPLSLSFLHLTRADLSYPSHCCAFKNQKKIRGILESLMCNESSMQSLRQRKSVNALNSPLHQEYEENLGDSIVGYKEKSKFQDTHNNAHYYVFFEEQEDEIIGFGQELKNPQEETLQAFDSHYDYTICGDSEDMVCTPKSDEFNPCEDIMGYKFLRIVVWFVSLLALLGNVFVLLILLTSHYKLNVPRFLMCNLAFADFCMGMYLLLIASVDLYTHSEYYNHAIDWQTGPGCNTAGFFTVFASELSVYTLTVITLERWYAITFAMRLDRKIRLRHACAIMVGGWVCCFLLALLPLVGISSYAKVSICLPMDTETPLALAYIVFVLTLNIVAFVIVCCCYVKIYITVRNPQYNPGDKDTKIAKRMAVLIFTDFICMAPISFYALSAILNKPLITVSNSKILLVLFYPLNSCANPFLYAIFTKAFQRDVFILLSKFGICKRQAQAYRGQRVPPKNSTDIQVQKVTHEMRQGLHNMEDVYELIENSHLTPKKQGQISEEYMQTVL
Text: TSH is an alpha/beta heterodimeric glycoprotein hormone secreted from the anterior pituitary gland which belongs to the glycoprotein hormone family. The actions of TSH are mediated by a seven-transmembrane receptor, which upon TSH binding couples preferentially to the G-alpha (s) protein (Gs), resulting in activation of adenylate cyclase and increase in cyclic adenosine 3', 5' monophosphate (cAMP). The TSH receptor (THSR) is mainly expressed in thyroid follicular cells and regulates their growth and function. This cell based assay was conducted on a TSHR transfected HEK 293 cell line, measuring cAMP stimulation using antibody-based Homogeneous Time Resolved Fluorescence (HTRF).
Our goal is to identify small molecules that will inhibit (antagonize) the thyroid-stimulating hormone receptor (TSHR), a member of the 7 transmembrane-spanning receptor (7TMR) family of cell surface receptors. TSHR-mediated hyperthyroidism is important in thyroid pathology. The development of small molecule antagonists of TSHR may lead to therapeutic approaches for TSHR-mediated hyperthyroidism caused by constitutively activating mutations or stimulating auto-antibodies associated with Graves' disease. Graves' disease is the leading cause of hyperthyroidism and is caused by autoantibodies that stimulate TSHR (TsAbs) causing thyroid growth and unregulated overproduction of thyroid hormones and existing treatments have liabilities (agranulocytosis). In addition, TSHRs are known to be expressed in multiple extrathyroidal tissues including bone, brain, kidney, testis, fat and cells of the immune system but the role of the TSHR in these tissues is not clear. Therefore, TSHR antagonists/inverse agonists could be used as probes of extrathyroidal TSHR function. Finally, TSHR inverse agonists, which are a subclass of antagonists that inhibit agonist-independent (or basal or constitutive) TSHR signaling, could be used to inhibit TSH-independent signaling in patients with recurrent or metastatic thyroid cancer who are receiving thyroid hormone to suppress TSH.
An anti cAMP antibody contains a fluorescent cryptate tag (excitation 337 nm; emission 620 nm) and the acceptor is cAMP-d2 (excitation 620 nm; emission 665 nm). When antibody and cAMP-d2 interact and are excited by a 337 nm light, a FRET occurs resulting in emission at 665 nm. The assay is competition between cAMP-d2 and cAMP (from the cell lysate). The homogeneous protocol allows for one step dispense after stimulation that is automation friendly.
Step, Parameter, Value, Description
1, Cells, 3 uL, 2000 TSHR freshly harvested cells/well 1536 TC treated White solid bottom plate (Cells resuspended in 10 mM HEPES buffered HBSS and 70 uM RO 20-1724)
2, Compound, 23 nL, Libraries and controls
3, Compound, 1 uL, EC80 TSH (4 nM final)
5, Reagent, 2 uL, cAMP antibody diluted 1:20 in lysis buffer
6, Time, 30 minutes, Room temperature
7, Detector, HTRF settings, Viewlux

[5] = biological target: Tyrosyl-DNA phosphodiesterase 1 (Homo sapiens) (UniProt Q9NUW8); experiment: Confirmation Assay for Inhibitors of Tyrosyl-DNA Phosphodiesterase (TDP1) (AID 489007); conditions: recombinant human TDP1 enzymatic activity, dose-response; note: potency is the fitted concentration of half-maximal effect; nearly all actives have a fitted effect of over 40% in size
Tyrosyl-DNA phosphodiesterase 1 (Homo sapiens), sequence (Q9NUW8 whole entry, looked up): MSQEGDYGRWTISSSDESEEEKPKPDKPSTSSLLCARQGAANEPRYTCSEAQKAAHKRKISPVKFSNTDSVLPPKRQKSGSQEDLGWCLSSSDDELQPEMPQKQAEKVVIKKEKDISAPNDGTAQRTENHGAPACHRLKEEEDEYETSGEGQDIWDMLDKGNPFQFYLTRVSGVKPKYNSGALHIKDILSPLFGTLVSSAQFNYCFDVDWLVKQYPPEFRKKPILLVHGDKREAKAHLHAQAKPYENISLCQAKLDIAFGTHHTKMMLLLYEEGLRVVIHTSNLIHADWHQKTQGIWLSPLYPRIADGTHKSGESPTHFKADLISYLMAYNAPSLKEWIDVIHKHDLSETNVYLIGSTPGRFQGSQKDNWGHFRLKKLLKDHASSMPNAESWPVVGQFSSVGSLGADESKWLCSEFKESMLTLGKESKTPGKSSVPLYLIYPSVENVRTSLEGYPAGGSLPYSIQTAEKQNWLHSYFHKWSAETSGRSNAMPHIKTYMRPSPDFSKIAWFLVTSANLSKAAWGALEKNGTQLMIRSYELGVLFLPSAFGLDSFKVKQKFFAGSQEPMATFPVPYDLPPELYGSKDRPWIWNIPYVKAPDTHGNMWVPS
In short: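 Tdp1 1 nM + cpd, 15 min RT; add biotin/phosphotyrosine-FITC oligo 15 nM, 5 min RT; add AS donor/acceptor beads 10 ug/ml, 10 min RT; read AlphaScreen. No-enzyme wells = max signal.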

[6] = biological target: Methanococcus maripaludis chaperonin (MmCpn) (UniProt Q6LX38); experiment: High-Throughput Screening for Modulators of Cytosolic Chaperonin Activity: MmCpn Primary Screen (AID 488978)
Methanococcus maripaludis chaperonin (MmCpn), sequence (Q6LX38 1-543): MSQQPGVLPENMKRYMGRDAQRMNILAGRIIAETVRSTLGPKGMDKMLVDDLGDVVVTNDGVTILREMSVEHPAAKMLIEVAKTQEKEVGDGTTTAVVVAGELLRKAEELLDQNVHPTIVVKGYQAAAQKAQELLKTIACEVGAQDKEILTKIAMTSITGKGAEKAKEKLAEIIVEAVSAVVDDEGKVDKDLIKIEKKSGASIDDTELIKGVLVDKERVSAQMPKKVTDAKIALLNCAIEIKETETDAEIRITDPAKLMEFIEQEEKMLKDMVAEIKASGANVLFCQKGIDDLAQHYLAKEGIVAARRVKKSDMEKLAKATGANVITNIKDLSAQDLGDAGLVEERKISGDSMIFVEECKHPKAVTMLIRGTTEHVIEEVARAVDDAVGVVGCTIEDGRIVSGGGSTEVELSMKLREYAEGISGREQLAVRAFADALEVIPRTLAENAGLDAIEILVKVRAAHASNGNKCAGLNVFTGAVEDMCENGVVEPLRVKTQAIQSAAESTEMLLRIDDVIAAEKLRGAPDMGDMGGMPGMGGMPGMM
In short: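 HTRF readout (320 nm excitation, 590/665 nm emission) of ADP generated by 50 nM MmCpn hydrolysing 30 uM ATP during 10 min at 37C; compound preincubated 5 min RT.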

[7] = biological target: D(1A) dopamine receptor (Homo sapiens) (UniProt P21728); experiment: HTS Assay for Allosteric Agonists of the Human D1 Dopamine Receptor: Primary Screen for Agonists (AID 488981)
D(1A) dopamine receptor (Homo sapiens), sequence (P21728 whole entry, looked up): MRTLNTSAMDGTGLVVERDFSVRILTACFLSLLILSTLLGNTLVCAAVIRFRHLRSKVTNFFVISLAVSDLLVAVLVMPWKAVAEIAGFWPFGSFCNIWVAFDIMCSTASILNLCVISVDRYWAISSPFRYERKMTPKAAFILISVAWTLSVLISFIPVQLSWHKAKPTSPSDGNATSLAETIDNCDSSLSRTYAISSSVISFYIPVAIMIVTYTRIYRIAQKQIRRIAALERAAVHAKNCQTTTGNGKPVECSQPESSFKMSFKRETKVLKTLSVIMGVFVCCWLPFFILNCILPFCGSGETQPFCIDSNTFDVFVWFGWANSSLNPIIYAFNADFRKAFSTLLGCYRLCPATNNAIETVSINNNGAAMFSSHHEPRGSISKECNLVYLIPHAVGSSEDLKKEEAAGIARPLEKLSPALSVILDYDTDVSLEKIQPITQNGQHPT
In short: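 Tetracycline-induced HEK293 T-REx cells force-coupled to calcium signalling were incubated overnight at 30 C and dye-loaded at room temperature. Calcium flux over 180 s after compound addition flagged agonists; a further 180 s read after EC20 dopamine flagged potentiators.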

[8] = biological target: D(1A) dopamine receptor (Homo sapiens) (UniProt P21728); experiment: HTS Assay for Allosteric Agonists of the Human D1 Dopamine Receptor: Primary Screen for Potentiators (AID 488982)
Text: Dopamine receptors (DARs) are involved in the etiology and/or therapy of a number of neuropsychiatric and endocrine disorders. For instance, all receptor-based antiparkinsonian drugs work via stimulating the […] DAR subtype whereas all FDA-approved antipsychotic agents are antagonists of this receptor. […] There are three different types of allosteric modulators that we are seeking, two of which will stimulate or augment receptor signaling, allosteric agonists and potentiators, while the third, allosteric antagonists, will attenuate receptor signaling. The present primary screening assay measures compound agonism by tracking calcium flux in a […], inducible Hek293 Trex D1 cell line.
Freshly passaged cells are plated in 1536 well black, clear bottom plates at a density of 4000 cells/well in 3 ul of complete media containing 1x tetracycline inducer. After an overnight incubation at […] in 5% CO2, cells are loaded with 2 ul of the no wash Calcium Assay Kit (ABD Bioquest) and incubated at room temperature for 30 to 90 minutes. […] The plate is measured for kinetically at 1 cycle/sec for 180 seconds and is considered to be the agonist portion of the assay (eg, compounds which activate a positive calcium response during this portion are flagged as potential agonists). Following the 180 second read, 1 ul of an EC20 of dopamine is delivered by an onboard pipette head. […]

[9] = biological target: D(1A) dopamine receptor (Homo sapiens) (UniProt P21728); experiment: HTS Assay for Allosteric Agonists of the Human D1 Dopamine Receptor: Primary Screen for Antagonists (AID 488983);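 note: calcium flux response to an EC80 dopamine challenge measured with no-wash dye; nearly all actives have a fitted effect of over 65% in size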
In short: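 Cells are induced with tetracycline and incubated overnight at 30 C, then loaded with calcium dye for 30 to 90 minutes at room temperature. Compound addition is followed by a 180 s read, then an EC80 dopamine addition and another 180 s read.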

[10] = Validation screen for small molecules that induce genotoxicity in human embryonic kidney (HEK293T) cells expressing luciferase-tagged ELG1 (AID 493106); conditions: luminescence; note: potency is the fitted concentration of half-maximal effect
In short: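 Luminescence from an ELG1-luciferase fusion serves as the read-out, rising when genetic stress elevates ELG1 protein. HEK293T reporter cells (2,000 per well) received 23 nL compound, incubated 16 hr at 37 °C, then ONE-Glo for 30 min at room temperature.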

With `C[N+]1(C)[C@@H]2CC(OC(=O)C(O)(c3cccs3)c3cccs3)C[C@H]1[C@@H]1O[C@@H]12` (some centres not stated) the Potency [1] was “inactive”.

For `CC(C)[C@@H](N)C(=O)O`, the Potency [1] was “inactive”.

For `CCOC(=O)C1=C(COCCN)NC(C)=C(C(=O)OC)C1c1ccccc1Cl` (configuration not stated), the Potency [1] was “inactive”.

For `CNC(=O)[C@H](Cc1c[nH]c2ccccc12)NC(=O)[C@@H](CC(=O)NO)CC(C)C`, the Potency [1] was “inactive”.

For `FC(F)(F)C(F)(F)C(F)(F)C(F)(F)C(F)(F)F`, the Potency [1] was “inactive”.

In the case of `Cc1ccc(S(=O)(=O)O)cc1C`, the Potency [1] is reported as “inactive”.

With `CC(CNC(=O)c1cccnc1)NC(=O)c1cccnc1` (configuration not stated) the Potency [1] was “inactive”.

With `Nc1nc(=O)n([C@@H]2CS[C@H](CO)O2)cc1F` the Potency [1] was “inactive”.

In the case of `CN1CCCC(CN2c3ccccc3Sc3ccccc32)C1` (configuration not stated), the Potency [1] is reported as “inactive”.

With `S=C1SCN(Cc2ccccc2)CN1Cc1ccccc1` the Potency [1] was “inactive”.

In the case of `Cc1ncc[nH]1`, the Potency [1] is reported as “inactive”.

In the case of `O=c1[nH]c(=O)n([C@H]2C[C@H](O)[C@@H](CO)O2)cc1/C=C/Br`, the outcome [2] is reported as “inactive”, the outcome [3] is reported as “inactive” and the outcome [4] is reported as “inactive”. For the same compound, the Potency [1] was “inactive”.

For `CC(C)(COP(=O)(O)OP(=O)(O)OC[C@H]1O[C@@H](n2cnc3c(N)ncnc32)[C@H](O)[C@@H]1OP(=O)(O)O)C(O)C(=O)NCCC(=O)NCCS` (some centres not stated), the Potency [1] was “inactive”.

With `Cn1nnnc1SCC1=C(C(=O)O)N2C(=O)[C@@H](NC(=O)[C@H](O)c3ccccc3)[C@H]2SC1` the Potency [5] was 3.98 µM (active).

With `c1ccc2ccccc2c1` the Potency [1] was “inactive”.

For `CC(C)O`, the Potency [1] was “inactive”.

For `OCCOCCOCCO`, the Potency [1] was “inactive”.

With `O=C(O)[C@H]1C(=CCO)O[C@H]2CC(=O)N12` the Potency [1] was “inactive”.

In the case of `CCCCC`, the Potency [1] is reported as “inactive”.

For `CC(/C=C/C=C(\C)C(=O)O[C@@H]1O[C@H](CO[C@@H]2O[C@H](CO)[C@@H](O)[C@H](O)[C@H]2O)[C@@H](O)[C@H](O)[C@H]1O)=C\C=C\C=C(C)\C=C\C=C(/C)C(=O)O[C@@H]1O[C@H](CO[C@@H]2O[C@H](CO)[C@@H](O)[C@H](O)[C@H]2O)[C@@H](O)[C@H](O)[C@H]1O`, the Potency [1] was “inactive”.

For `CCOC(=O)Cc1ccc(-c2ccccc2)cc1`, the Potency [1] was “inactive”.

With `O=C(NCCNCC(O)COc1ccc(O)cc1)N1CCOCC1` (configuration not stated) the outcome [2] was “inactive”, the outcome [3] was “inactive” and the outcome [4] was “inactive”.

In the case of `C=CCOc1ccc(CC(=O)O)cc1Cl`, the Potency [1] is reported as “inactive”.

With `O=C(O)Cc1cc(I)c(Oc2ccc(O)c(I)c2)c(I)c1` the Potency [1] was “inactive”.

In the case of `C(=C\c1ccncc1)/c1ccccc1`, the Potency [1] is reported as “inactive”.

For `C[C@H](CCCC(C)(C)O)[C@H]1CC[C@H]2[C@@H]3CC=C4C[C@@H](O)CC[C@]4(C)[C@H]3CC[C@]12C`, the Potency [1] was “inactive”.

With `CCCCC(CC)CCC(CC(C)C)OS(=O)(=O)O` (configuration not stated) the Potency [1] was “inactive”.

For `Cc1cc(=O)c(C(=O)N[C@@H](C(=O)N[C@@H]2C(=O)N3C(C(=O)O)=C(CSc4nnnn4C)CS[C@H]23)c2ccc(O)cc2)c[nH]1`, the Potency [1] was “inactive”.

With `C[C@@](Cc1ccc(O)c(O)c1)(NN)C(=O)O` the outcome [2] was “inactive”, the outcome [3] was “inactive” and the outcome [4] was “inactive”.

For `CCCCCCCCCCCCOCCCN`, the Potency [1] was “inactive”.

With `Cc1cc(C)c(NC(=O)C[C@H](CC(=O)O)c2cccc3ccccc23)c(C(=O)N2CCC3(CCCC3)CC2)c1` the outcome [2] was “inactive”, the outcome [3] was “inactive” and the outcome [4] was “inactive”. The Potency [1] was “inactive”.

For `Oc1ccc(/C=C/c2cc(O)cc(O)c2)cc1`, the outcome [2] was “inactive”, the outcome [6] was “inactive” and the outcome [3] was “inactive”. The outcome [4] was “inactive”, the outcome [7] was “inactive” and the outcome [8] was “inactive”. For the same compound, the outcome [9] was “inactive” and the Potency [10] was 2.91 µM (active).

For `C=Cc1ccc(S(=O)(=O)O)cc1`, the Potency [5] was 12.6 µM (active) and the Potency [1] was “inactive”.

In the case of `CC1CC(OC(=O)C(O)c2ccccc2)CC(C)(C)C1` (configuration not stated), the Potency [1] is reported as “inactive”.

With `C=CC(=O)O` the Potency [1] was “inactive”.

For `CCOc1ccc(S(=O)(=O)O)c2cccnc12`, the Potency [1] was “inactive”.

For `CC(C)(Oc1ccc(C2CCCc3ccccc32)cc1)C(=O)O` (configuration not stated), the Potency [1] was “inactive”.

For `O=C(O)Cc1nn(Cc2ccc(Br)cc2F)c(=O)c2ccccc12`, the Potency [1] was “inactive”.

With `CCN(CC)C(=O)c1cccnc1` the Potency [1] was “inactive”.

For `CC1=C(/C=C/C(C)=C/C=C/C(C)=C/C(=O)Oc2c(C)c(C)c3c(c2C)CC[C@@](C)(CCC[C@H](C)CCC[C@H](C)CCCC(C)C)O3)C(C)(C)CCC1`, the Potency [1] was “inactive”.

In the case of `C#C[C@]1(O)CC[C@@H]2[C@H]3CCC4=CC(=O)CC[C@H]4[C@H]3C(=C)C[C@@]21CC`, the Potency [1] is reported as “inactive”.

With `Nc1nccs1` the Potency [1] was “inactive”.

With `Cc1c(Cl)cccc1Nc1ncccc1C(=O)O` the Potency [1] was “inactive”.

In the case of `COc1ccc(C(=O)c2ccc(C)cc2)c(O)c1`, the Potency [1] is reported as “inactive”.

In the case of `CCN(CC)C(=S)S`, the Potency [1] is reported as “inactive”.

In the case of `c1ccc2c(c1)Sc1ccccc1N2CCN1CCCC1`, the Potency [1] is reported as “inactive”.

For `OC/C=C/c1ccccc1`, the Potency [1] was “inactive”.

For `CC(C)CCCC(C)NC(C)C` (configuration not stated), the Potency [1] was “inactive”.

For `CC(=O)N=c1sc(S(N)(=O)=O)nn1C`, the Potency [1] was “inactive”.
